Laboratory results as given in PubChem BioAssay.
Values joined by “and” are separate entries in the source; they are usually repeats but may differ in a detail not shown here. Equal values may be shown once. Active and inactive are the calls of the source.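 The calls were made as follows: active = compounds killing one labelled cell type while sparing the other, by normalised counts and ratio limits, not self-fluorescent; inactive = the rest.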

Assay: EMT-state selective cytotoxicity in co-culture – imaging, PC-3E GFP, TEM4-18 mCherry, primary screen (AID 1345086);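 also: cells exposed to compound for 72 h before imaging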;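 as to red/green cell ratio (normalised): normalised mesenchymal count divided by normalised epithelial count so high means epithelial killing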
Details: PC-3E GFP / TEM4-18 mCherry co-culture, imaging cell counts, at 1 µM; for red/green cell ratio (normalised): actives lie on both sides, counts scaled to control wells, 1 = unselective
[1] = measured here: epithelial PC-3E GFP cell survival
[2] = measured here: mesenchymal TEM4-18 mCherry cell survival

Compound	red/green cell ratio (normalised)	normalised cell number [1]	normalised cell number [2]
O=c1c(O)cc([C@H]2Oc3cc(O)cc(O)c3C[C@H]2O)cc2c([C@H]3Oc4cc(O)cc(O)c4C[C@@H]3O)cc(O)c(O)c12	0.92 (inactive)	1.03	0.95
CC(C)[C@H]1COC(=S)N1C(C)CC(=O)N1CCOC1=O (some centres undefined)	1.02 (inactive)	1.09	1.11
CC(C)[C@@H]1CC[C@@H](C)C[C@H]1OC(=O)c1ccccc1	1.07 (inactive)	0.9	0.97
COC1O[C@@H]2O[C@]3(C)CC[C@H]4[C@H](C)CC[C@@H]([C@H]1C)[C@@]24OO3 (some centres undefined)	0.81 (inactive)	0.82	0.67
CCSC(SCC)[C@@H]1NC(=O)O[C@H]1[C@H](O)[C@H](O)CO	1 (inactive)	1.12	1.12
COc1cc(OC)c2c(=O)c(OC)c(-c3ccccc3)oc2c1	0.85 (inactive)	1.32	1.13
O=c1c(O)c(-c2ccc(O)c(O)c2)oc2c(O[C@@H]3O[C@H](CO)[C@H](O)[C@@H](O)[C@H]3O)c(O)cc(O)c12	0.95 (inactive)	1.06	1.01
COc1cc(O)c(C(C)=O)c(O)c1	0.99 (inactive)	0.97	0.97
O=C1NCC[C@@H]1Oc1ccc(Oc2cnc3ccc(Cl)cc3n2)cc1	0.74 (inactive)	1.03	0.76
COC1=CC(=O)C(C)=C(C[C@@H](C)O)C1=O	1.12 (inactive)	0.99	1.11
C[C@]12CCC3c4ccc(O)cc4C[C@@H](CCCCCCCCCS(=O)CCCC(F)(F)C(F)(F)F)C3C1CC[C@@H]2O (some centres undefined)	1.23 (inactive)	0.99	1.21
O=C1OCC[C@@H]1Oc1ccc(Oc2cnc3ccc(Cl)cc3n2)cc1	0.83 (inactive)	1.22	1.01
C=C[C@@](C)(O)CCC1C(=C)C[C@H](OC(C)=O)C2C(C)(C)CCCC12C (some centres undefined)	1.05 (inactive)	1.03	1.08
COc1c(F)c(F)cc(C(=O)O)c1F	1.1 (inactive) and 1.01 (inactive)	0.89 and 0.98	0.98 and 0.99
COC(=O)C1O[C@H](OC)[C@@H](OCc2ccccc2)[C@@H](OCc2ccccc2)C1O (some centres undefined)	1 (inactive)	1.14	1.15
COC(=O)c1cn(C2CC2)c2c(OC)c(F)c(F)cc2c1=O	0.9 (inactive)	1.11	1
COc1cc(/C=C/C(=O)/C=C(O)/C=C/c2ccc(O)c(OC)c2)ccc1O	1.04 (inactive)	1.02	1.06
C[C@@H]1OC(O[C@H]2[C@H](O)[C@@H](O)[C@H](OC[C@H]3O[C@@H](OC(=O)[C@]45CCC(C)(C)CC4C4=CCC6[C@@]7(C)CC[C@H](OC8OC[C@H](O)[C@H](O)[C@H]8OC8O[C@@H](C)[C@H](O)[C@@H](O)[C@H]8O)[C@@](C)(CO)C7CC[C@@]6(C)[C@]4(C)CC5)[C@H](O)[C@@H](O)[C@@H]3O)O[C@@H]2CO)[C@H](O)[C@H](O)[C@H]1O (some centres undefined)	0.98 (inactive)	0.96	0.93
COC(=O)/C(=C1\OC(=O)C(c2ccccc2)=C1O)c1ccccc1	1.05 (inactive)	1.05	1.11
O=c1cc(-c2ccccc2)oc2ccc(O)cc12	1.07 (inactive)	0.91	0.97
O=C1C[C@@H](O)[C@]23Oc4ccc(O)c5c4[C@](Oc4cccc1c42)(O3)C1O[C@@H]1[C@H]5O (some centres undefined)	0.97 (inactive)	1.1	1.07
Cc1ccc(S[C@H]2OC(COCc3ccccc3)C(O)[C@@H]3OC(=O)N[C@H]23)cc1 (some centres undefined)	1.07 (inactive)	0.9	0.96
COC(=O)CC1C(C)(C)C(OC(C)=O)[C@@H]2[C@@H](OC(C)=O)[C@]34O[C@@]2(O)C1(C)C3CC[C@]1(C)C4=CC(=O)O[C@H]1c1ccoc1 (some centres undefined)	1.07 (inactive)	0.89	0.95
C=C1C(=O)OC(C(=O)OC)C1CCCCCCCC(C)O (centres undefined)	1.07 (inactive)	1.11	1.18
COc1c(N2CC[C@@H](CN)C2)c(F)cc2c(=S)c(C(=O)O)cn(C3CC3)c12	1.12 (inactive)	1.08	1.2
O=C(Nc1ccccc1)Nc1ccc(CO)cc1	0.81 (inactive)	1.24	1.01
NC(=O)C[C@H](NC(=O)OCc1ccccc1)C(=O)O	1.25 (inactive)	0.87	1.08
O=c1c2cc(O)c(O)cc2oc2cc(O)c(C3O[C@H](CO)[C@H](O)[C@@H](O)[C@H]3O)c(O)c12 (some centres undefined)	0.86 (inactive)	0.99	0.85
